Source: PubChem BioAssay AID652071 (NMMLSC, 2013)
Calls of active or inactive are those of the source. How the calls were made is not given here.

Experiment: yeast cytosolic pH changes via V-ATPase – S. cerevisiae, pHLuorin, powder set 4, dose response (AID 652071)
Conditions: S. cerevisiae pHLuorin cytosolic pH fluorescence; series mostly up to 100 µM; response change, sign ambiguous: at the top concentration

Row | SMILES | response change, sign ambiguous
1 | CN1CCN(c2ccccc2NC(=O)c2cc(C(F)(F)F)ccn2)CC1 | -25.1% (inactive)
2 | CN(C)C(=O)c1cccc(C(=O)Nc2ccccc2N2CCCCC2)c1 | -8.64% (inactive)
3 | CN1CCN(c2ccccc2NC(=O)c2cccc(C(=O)N(C)C)c2)CC1 | 5.41% (inactive)
4 | Cc1cccc(C(=O)Nc2ccccc2N2CCN(C)CC2)n1 | -22.4% (inactive)
5 | CC(=O)N1CCN(c2ccccc2NC(=O)c2cccc(CS(C)(=O)=O)c2)CC1 | 13.3% (inactive)
6 | CN1CCN(c2ccccc2NC(=O)c2cccc(CS(C)(=O)=O)c2)CC1 | -10.9% (inactive)
7 | Cc1cncc(C(=O)Nc2ccccc2N2CCN(C)CC2)n1 | -10.2% (inactive)
8 | COCc1ccc(C(=O)Nc2ccccc2N2CCN(C(C)=O)CC2)o1 | -4.67% (inactive)
9 | CS(=O)(=O)c1ccc(C(=O)Nc2ccccc2N2CCCCC2)o1 | -5.92% (inactive)
10 | CN1CCN(c2ccccc2NC(=O)c2cccc(S(=O)(=O)N(C)C)c2)CC1 | 14.1% (inactive)
11 | COCc1cccc(C(=O)Nc2ccccc2N2CCCCC2)c1 | -22.1% (inactive)
12 | CC(=O)N1CCN(c2ccccc2NC(=O)c2occc2-c2ccccc2)CC1 | 42.4% (inactive)
13 | CN1CCN(c2ccccc2NC(=O)c2cccc(Cl)n2)CC1 | 14.3% (inactive)
14 | Cc1cccc(C(=O)Nc2ccccc2N2CCCCC2)n1 | -33.3% (inactive)
15 | CN1CCN(c2ccccc2NC(=O)c2ccc(C(C)(C)C)o2)CC1 | -20.7% (inactive)
16 | CC(=O)N1CCN(c2ccccc2NC(=O)c2cccc(S(=O)(=O)N(C)C)c2)CC1 | 8.75% (inactive)
17 | COCc1cccc(C(=O)Nc2ccccc2N2CCN(C)CC2)c1 | 6.5% (inactive)
18 | CC(=O)N1CCN(c2ccccc2NC(=O)c2ccc(Cl)o2)CC1 | -3.95% (inactive)
